Data as given in PubChem BioAssay AID1159580 (chemical genetic matrix, 2015).
About 2,000 (36%) of roughly 5,500 compounds were called active. About 18% were inconclusive and are not listed. No stated cut-off is given here; in the data, active means normalized growth mostly below about 0.91 (no sharp cut-off); inconclusive means no clear call, values can overlap the other calls; inactive means mostly above about 0.92. The list shows a part of the results.

Assay: chemical genetic growth profiling, strain panel (AID 1159580);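 further: tested at 20 µM; growth read once vehicle control cultures reached saturation at 30 °C; 1 = growth at the plate median or of vehicle wells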
Conditions: S. cerevisiae deletion strains, growth OD
[1] = locus YHR030C, strain SLT2, stronger effect = lower value

Measured: normalized growth

COc1ccc(C(C)=O)c(O)c1
inactive: [1] 0.966 | locus YHR079C, strain IRE1, stronger effect = lower value 0.965 | locus YJL095W, strain BCK1, stronger effect = lower value 0.968 | locus YJR066W, strain TOR1, stronger effect = lower value 0.905 | locus YLR113W, strain HOG1, stronger effect = lower value 0.96 | locus YNL183C, strain NPR1, stronger effect = lower value 0.892 | locus YOR231W, strain MKK1, stronger effect = lower value 0.968 | locus YPL256C, strain CLN2, stronger effect = lower value 0.957

COC(=O)c1cc(OC)c(OC)c(OC)c1NS(=O)(=O)c1cc(OC)ccc1OC
inactive: locus YAL013W, strain DEP1, stronger effect = lower value 0.999 | locus YBR229C, strain ROT2, stronger effect = lower value 0.999 | locus YCL061C, strain MRC1, stronger effect = lower value 0.974 | locus YDL101C, strain DUN1, stronger effect = lower value 0.968 | locus YDL134C, strain PPH21, stronger effect = lower value 1.02 | locus YDR150W, strain NUM1, stronger effect = lower value 0.984 | locus YEL061C, strain CIN8, stronger effect = lower value 1.03 | locus YGR078C, strain PAC10, stronger effect = lower value 0.983 | locus YGR229C, strain SMI1, stronger effect = lower value 1.01 | [1] 0.965 | locus YHR087W, strain rtc3, stronger effect = lower value 1.03 | locus YJR043C, strain POL32, stronger effect = lower value 0.987 | locus YJR075W, strain HOC1, stronger effect = lower value 0.992 | locus YLR039C, strain RIC1, stronger effect = lower value 0.984 | locus YLR058C, strain SHM2 (second series), stronger effect = lower value 1.02 | locus YLR085C, strain ARP6, stronger effect = lower value 1.02 | locus YLR262C, strain YPT6, stronger effect = lower value 1.02 | locus YML094W, strain GIM5, stronger effect = lower value 1.04 | locus YMR219W, strain ESC1, stronger effect = lower value 1 | locus YMR263W, strain SAP30, stronger effect = lower value 1 | locus YNL128W, strain TEP1, stronger effect = lower value 1 | locus YNL153C, strain GIM3, stronger effect = lower value 0.992 | locus YNL298W, strain CLA4 (second series), stronger effect = lower value 0.987 | locus YNL322C, strain KRE1, stronger effect = lower value 0.996 | locus YNR030W, strain Alg12, stronger effect = lower value 1.01 | locus YOL006C, strain TOP1, stronger effect = lower value 0.981 | locus YPL055C, strain LGE1, stronger effect = lower value 1.03 | locus YPL241C, strain CIN2, stronger effect = lower value 0.983 | locus YPR135W, strain CTF4, stronger effect = lower value 0.969
